Experimental data reported in PubChem BioAssay AID1159580 (chemical genetic matrix, 2015).
Values joined by “and” are separate entries in the source; they are usually repeats but may differ in a detail not shown here. Equal values may be shown once. In all, about 5,500 compounds went through this assay and about 2,000 (36%) were called active. Inconclusive results (about 18%) are left out. No stated cut-off is given here; in the data, active means normalized growth mostly below about 0.91 (no sharp cut-off); inconclusive means no clear call, values can overlap the other calls; inactive means mostly above about 0.92. The list shows a part of the results.

Test: chemical genetic growth profiling, strain panel (AID 1159580);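 further: tested at 20 µM; growth read once vehicle control cultures reached saturation at 30 °C; 1 = growth at the plate median or of vehicle wells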
Settings: growth OD
[1] = S. cerevisiae deletion strains, locus YBR021W, strain FUR4, stronger effect = lower value
[2] = S. cerevisiae deletion strains, locus YBR229C, strain ROT2, stronger effect = lower value
[3] = S. cerevisiae deletion strains, locus YCL029C, strain bik1, stronger effect = lower value
[4] = S. cerevisiae deletion strains, locus YDL035C, strain GPR1, stronger effect = lower value
[5] = S. cerevisiae deletion strains, locus YDL074C, strain BRE1, stronger effect = lower value
[6] = S. cerevisiae deletion strains, locus YDL101C, strain DUN1, stronger effect = lower value
[7] = S. cerevisiae deletion strains, locus YDL185W, strain tfp1, stronger effect = lower value
[8] = S. cerevisiae deletion strains, locus YDL192W, strain arf1, stronger effect = lower value
[9] = S. cerevisiae deletion strains, locus YDR101C, strain arx1, stronger effect = lower value
[10] = S. cerevisiae deletion strains, locus YDR150W, strain NUM1, stronger effect = lower value
[11] = S. cerevisiae deletion strains, locus YDR162C, strain NBP2, stronger effect = lower value
[12] = S. cerevisiae deletion strains, locus YDR318W, strain mcm21, stronger effect = lower value
[13] = S. cerevisiae deletion strains, locus YDR388W, stronger effect = lower value
[14] = S. cerevisiae deletion strains, locus YDR502C, strain sam2, stronger effect = lower value
[15] = S. cerevisiae deletion strains, locus YEL061C, strain CIN8, stronger effect = lower value
[16] = S. cerevisiae deletion strains, locus YER110C, stronger effect = lower value
[17] = S. cerevisiae deletion strains, locus YER155C, strain BEM2, stronger effect = lower value
[18] = S. cerevisiae deletion strains, locus YER167W, strain BCK2, stronger effect = lower value
[19] = S. cerevisiae deletion strains, locus YGL078C, strain dbp3, stronger effect = lower value
[20] = S. cerevisiae deletion strains, locus YGL086W, strain mad1, stronger effect = lower value
[21] = S. cerevisiae deletion strains, locus YGL248W, strain PDE1, stronger effect = lower value
[22] = S. cerevisiae deletion strains, locus YGR078C, strain PAC10, stronger effect = lower value
[23] = S. cerevisiae deletion strains, locus YGR135W, strain pre9, stronger effect = lower value
[24] = S. cerevisiae deletion strains, locus YGR252W, strain gcn5, stronger effect = lower value
[25] = S. cerevisiae deletion strains, locus YHR030C, strain SLT2, stronger effect = lower value
[26] = S. cerevisiae deletion strains, locus YHR079C, strain IRE1 (second series), stronger effect = lower value
[27] = S. cerevisiae deletion strains, locus YHR079C, strain IRE1, stronger effect = lower value
[28] = S. cerevisiae deletion strains, locus YHR094C, strain hxt1, stronger effect = lower value
[29] = S. cerevisiae deletion strains, locus YHR129C, strain ARP1, stronger effect = lower value
[30] = S. cerevisiae deletion strains, locus YHR200W, strain rpn10, stronger effect = lower value
[31] = S. cerevisiae deletion strains, locus YIL066C, strain RNR3, stronger effect = lower value
[32] = S. cerevisiae deletion strains, locus YIL073C, strain SPO22, stronger effect = lower value
[33] = S. cerevisiae deletion strains, locus YIL125W, strain kgd1, stronger effect = lower value
[34] = S. cerevisiae deletion strains, locus YIR030C, strain dcg1, stronger effect = lower value
[35] = S. cerevisiae deletion strains, locus YJL095W, strain BCK1, stronger effect = lower value
[36] = S. cerevisiae deletion strains, locus YJL134W, strain LCB3, stronger effect = lower value
[37] = S. cerevisiae deletion strains, locus YJL168C, strain set2, stronger effect = lower value
[38] = S. cerevisiae deletion strains, locus YJL187C, strain SWE1 (second series), stronger effect = lower value
[39] = S. cerevisiae deletion strains, locus YJR043C, strain POL32, stronger effect = lower value
[40] = S. cerevisiae deletion strains, locus YJR066W, strain TOR1, stronger effect = lower value
[41] = S. cerevisiae deletion strains, locus YKL009W, strain mrt4, stronger effect = lower value
[42] = S. cerevisiae deletion strains, locus YKL068W, stronger effect = lower value
[43] = S. cerevisiae deletion strains, locus YKL085W, strain MDH1 (second series), stronger effect = lower value
[44] = S. cerevisiae deletion strains, locus YKL085W, strain MDH1, stronger effect = lower value
[45] = S. cerevisiae deletion strains, locus YKR001C, strain vps1, stronger effect = lower value
[46] = S. cerevisiae deletion strains, locus YLR039C, strain RIC1, stronger effect = lower value
[47] = S. cerevisiae deletion strains, locus YLR058C, strain SHM2, stronger effect = lower value
[48] = S. cerevisiae deletion strains, locus YLR102C, strain apc9, stronger effect = lower value
[49] = S. cerevisiae deletion strains, locus YLR113W, strain HOG1, stronger effect = lower value
[50] = S. cerevisiae deletion strains, locus YLR262C, strain YPT6, stronger effect = lower value
[51] = S. cerevisiae deletion strains, locus YLR268W, strain sec22, stronger effect = lower value
[52] = S. cerevisiae deletion strains, locus YLR330W, strain CHS5, stronger effect = lower value
[53] = S. cerevisiae deletion strains, locus YLR342W, strain FKS1 (second series), stronger effect = lower value
[54] = S. cerevisiae deletion strains, locus YLR371W, strain rom2, stronger effect = lower value
[55] = S. cerevisiae deletion strains, locus YLR418C, strain cdc73, stronger effect = lower value
[56] = S. cerevisiae deletion strains, locus YML016C, strain PPZ1, stronger effect = lower value
[57] = S. cerevisiae deletion strains, locus YML032C, strain rad52, stronger effect = lower value
[58] = S. cerevisiae deletion strains, locus YML124C, strain tub3, stronger effect = lower value
[59] = S. cerevisiae deletion strains, locus YMR078C, strain ctf18, stronger effect = lower value
[60] = S. cerevisiae deletion strains, locus YMR223W, strain ubp8, stronger effect = lower value
[61] = S. cerevisiae deletion strains, locus YMR307W, strain GAS1, stronger effect = lower value
[62] = S. cerevisiae deletion strains, locus YNL067W, strain RPL9B, stronger effect = lower value
[63] = S. cerevisiae deletion strains, locus YNL153C, strain GIM3, stronger effect = lower value
[64] = S. cerevisiae deletion strains, locus YNL183C, strain NPR1, stronger effect = lower value
[65] = S. cerevisiae deletion strains, locus YNL233W, strain BNI4, stronger effect = lower value
[66] = S. cerevisiae deletion strains, locus YNL250W, strain rad50, stronger effect = lower value
[67] = S. cerevisiae deletion strains, locus YNL271C, strain bni1, stronger effect = lower value
[68] = S. cerevisiae deletion strains, locus YNL298W, strain CLA4, stronger effect = lower value
[69] = S. cerevisiae deletion strains, locus YNL307C, strain MCK1, stronger effect = lower value
[70] = S. cerevisiae deletion strains, locus YNL322C, strain KRE1, stronger effect = lower value
[71] = S. cerevisiae deletion strains, locus YNR052C, strain pop2, stronger effect = lower value
[72] = S. cerevisiae deletion strains, locus YOL006C, strain TOP1, stronger effect = lower value
[73] = S. cerevisiae deletion strains, locus YOL012C, strain htz1
[74] = S. cerevisiae deletion strains, locus YOL147C, strain pex11, stronger effect = lower value
[75] = S. cerevisiae deletion strains, locus YOR061W, strain CKA2, stronger effect = lower value
[76] = S. cerevisiae deletion strains, locus YOR069W, strain VPS5, stronger effect = lower value
[77] = S. cerevisiae deletion strains, locus YOR136W, strain idh2, stronger effect = lower value
[78] = S. cerevisiae deletion strains, locus YOR144C, strain elg1, stronger effect = lower value
[79] = S. cerevisiae deletion strains, locus YOR184W, strain ser1, stronger effect = lower value
[80] = S. cerevisiae deletion strains, locus YOR231W, strain MKK1, stronger effect = lower value
[81] = S. cerevisiae deletion strains, locus YOR316C, strain cot1, stronger effect = lower value
[82] = S. cerevisiae deletion strains, locus YPL256C, strain CLN2, stronger effect = lower value
[83] = S. cerevisiae deletion strains, locus YPR119W, strain clb2, stronger effect = lower value
[84] = S. cerevisiae deletion strains, locus YPR141C, strain kar3, stronger effect = lower value
[85] = S. cerevisiae deletion strains, locus YPR163C, strain tif3, stronger effect = lower value
[86] = S. cerevisiae deletion strains, locus YPR167C, strain met16, stronger effect = lower value
[87] = S. cerevisiae deletion strains, strain wtn01, stronger effect = lower value

Measured: normalized growth

C[N+]1(C)CCCC(OC(=O)C(O)(c2ccccc2)c2ccccc2)C1 (centres undefined)
inactive: [1] 1.01 | [2] 1.01 | [3] 0.988 | [4] 1.02 | [5] 1.01 | [6] 0.999 | [7] 0.961 | [8] 0.983 | [9] 1 | [10] 1 | [11] 1.01 | [12] 0.976 | [13] 0.997 | [14] 0.989 | [15] 0.999 | [16] 0.968 | [17] 1 | [18] 0.995 | [19] 0.976 | [20] 1.02 | [21] 1 | [22] 1 | [23] 0.937 | [24] 0.936 | [25] 1 and 1.03 | [26] 0.982 | [27] 1.02 | [28] 0.996 | [29] 1 | [30] 0.975 | [31] 1.01 | [32] 0.937 | [33] 0.997 | [34] 0.978 | [35] 0.969 and 1.02 | [36] 1 | [37] 0.998 | [38] 1.01 | [39] 1.03 | [40] 0.986 | [41] 1 | [42] 0.991 | [43] 0.97 | [44] 0.97 | [45] 0.99 | [46] 0.94 | [47] 0.998 | [48] 0.982 | [49] 1.02 | [50] 0.979 | [51] 0.996 | [52] 0.994 | [53] 1.01 | [54] 0.985 | [55] 0.969 | [56] 1 | [57] 0.996 | [58] 0.991 | [59] 0.97 | [60] 0.951 | [61] 1.03 | [62] 0.997 | [63] 1 | [64] 0.983 | [65] 0.997 | [66] 0.962 | [67] 0.981 | [68] 0.968 | [69] 0.981 | [70] 0.99 | [71] 0.975 | [72] 0.969 | [73] 0.94 | [74] 0.993 | [75] 0.999 | [76] 1 | [77] 0.996 | [78] 0.993 | [79] 0.981 | [80] 1.02 | [81] 0.983 | [82] 1.03 | [83] 0.979 | [84] 0.983 | [85] 0.984 | [86] 0.987 | [87] 0.975

O=C1C(=O)c2ccccc2C(O)=C1C1CCC(c2ccc(Cl)cc2)CC1 (centres undefined)
inactive: S. cerevisiae deletion strains, locus YAL013W, strain DEP1, stronger effect = lower value 1.01 | [1] 0.992 | [2] 0.985 | [3] 0.992 | [4] 0.993 | [5] 0.975 | [6] 0.996 | S. cerevisiae deletion strains, locus YDL134C, strain PPH21, stronger effect = lower value 0.983 | [7] 1.01 | [8] 0.997 | [9] 0.991 | [10] 1.01 | [11] 0.997 | [12] 0.98 | [13] 0.981 | [14] 1 | [15] 0.996 | [16] 0.991 | [17] 0.983 | [18] 1.01 | [19] 1 | [20] 0.988 | [21] 0.998 | [22] 0.996 | [23] 0.991 | S. cerevisiae deletion strains, locus YGR229C, strain SMI1, stronger effect = lower value 1 | [24] 0.946 | [25] 0.998 and 1.01 | [26] 0.987 | [27] 1.01 | [28] 0.98 | [29] 0.988 | [30] 0.981 | [31] 0.989 | [32] 0.884 | [33] 0.996 | [34] 0.997 | [35] 0.949 and 1.01 | [36] 0.988 | [37] 0.977 | [38] 0.992 | [39] 1 | [40] 0.963 | S. cerevisiae deletion strains, locus YJR075W, strain HOC1, stronger effect = lower value 0.996 | [41] 0.997 | [42] 0.997 | [43] 0.989 | [44] 0.989 | S. cerevisiae deletion strains, locus YKL190W, strain CNB1, stronger effect = lower value 0.99 | [45] 0.947 | [46] 0.876 | [47] 0.988 | [48] 0.988 | [49] 1.05 | [50] 0.936 | [51] 0.972 | [52] 0.988 | [53] 0.951 | [54] 1 | [55] 0.987 | [56] 0.969 | [57] 1.01 | [58] 0.994 | [59] 0.974 | [60] 0.981 | S. cerevisiae deletion strains, locus YMR263W, strain SAP30, stronger effect = lower value 0.999 | [61] 0.924 | [62] 0.997 | S. cerevisiae deletion strains, locus YNL128W, strain TEP1, stronger effect = lower value 1.01 | [63] 0.989 | [64] 0.977 | [65] 0.987 | [66] 0.997 | [67] 0.991 | [68] 0.996 | [70] 1 | [71] 0.982 | [72] 0.903 | [73] 1.05 | [74] 0.986 | [75] 0.98 | [76] 0.991 | [77] 1 | [78] 0.988 | [79] 0.984 | [80] 1.03 | [81] 0.991 | S. cerevisiae deletion strains, locus YPL055C, strain LGE1, stronger effect = lower value 0.996 | S. cerevisiae deletion strains, locus YPL241C, strain CIN2, stronger effect = lower value 0.997 | [82] 1.03 | [83] 0.984 | [84] 1 | [85] 0.993 | [86] 0.995 | [87] 0.998 | S. cerevisiae strains, strain wild type, stronger effect = lower value 0.999
active: [69] 0.836
